# Reference: ChEMBL document CHEMBL1961873, “Compounds: GSK PKIS; Assays: Nanosyn kinase panel” (2012)
# “And” between values parts separate entries of the source, which are not always exact repeats. Equal values may be shown once.
# Legend:
# [1] = target: RAF proto-oncogene serine/threonine-protein kinase (Homo sapiens) (UniProt P04049); settings: at 1 µM;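 note: values are the mean percent inhibition of CRAF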
# [2] = target: T1, Interleukin-1 receptor-associated kinase 4 (Homo sapiens) (UniProt Q9NWZ3); settings: at 0.1 µM
# T1 sequence (whole entry): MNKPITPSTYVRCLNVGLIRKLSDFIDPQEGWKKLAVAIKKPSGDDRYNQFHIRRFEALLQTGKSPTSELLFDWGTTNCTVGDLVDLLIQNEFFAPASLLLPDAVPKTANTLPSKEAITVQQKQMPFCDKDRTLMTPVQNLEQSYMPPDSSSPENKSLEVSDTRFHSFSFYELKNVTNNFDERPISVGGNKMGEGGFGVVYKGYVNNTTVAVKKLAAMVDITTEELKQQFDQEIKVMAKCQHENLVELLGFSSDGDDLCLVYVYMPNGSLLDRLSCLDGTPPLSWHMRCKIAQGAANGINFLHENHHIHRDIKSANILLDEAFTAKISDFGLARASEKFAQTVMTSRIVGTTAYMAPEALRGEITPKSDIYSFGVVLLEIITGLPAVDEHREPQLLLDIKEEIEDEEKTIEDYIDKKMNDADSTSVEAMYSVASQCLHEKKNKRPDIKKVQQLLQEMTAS
# [3] = target: T1, Interleukin-1 receptor-associated kinase 4 (Homo sapiens); settings: at 1 µM
# [4] = target: Leucine-rich repeat serine/threonine-protein kinase 2 (Homo sapiens) (UniProt Q5S007); settings: at 0.1 µM
# Chain of Leucine-rich repeat serine/threonine-protein kinase 2 (Homo sapiens) (Q5S007 whole entry): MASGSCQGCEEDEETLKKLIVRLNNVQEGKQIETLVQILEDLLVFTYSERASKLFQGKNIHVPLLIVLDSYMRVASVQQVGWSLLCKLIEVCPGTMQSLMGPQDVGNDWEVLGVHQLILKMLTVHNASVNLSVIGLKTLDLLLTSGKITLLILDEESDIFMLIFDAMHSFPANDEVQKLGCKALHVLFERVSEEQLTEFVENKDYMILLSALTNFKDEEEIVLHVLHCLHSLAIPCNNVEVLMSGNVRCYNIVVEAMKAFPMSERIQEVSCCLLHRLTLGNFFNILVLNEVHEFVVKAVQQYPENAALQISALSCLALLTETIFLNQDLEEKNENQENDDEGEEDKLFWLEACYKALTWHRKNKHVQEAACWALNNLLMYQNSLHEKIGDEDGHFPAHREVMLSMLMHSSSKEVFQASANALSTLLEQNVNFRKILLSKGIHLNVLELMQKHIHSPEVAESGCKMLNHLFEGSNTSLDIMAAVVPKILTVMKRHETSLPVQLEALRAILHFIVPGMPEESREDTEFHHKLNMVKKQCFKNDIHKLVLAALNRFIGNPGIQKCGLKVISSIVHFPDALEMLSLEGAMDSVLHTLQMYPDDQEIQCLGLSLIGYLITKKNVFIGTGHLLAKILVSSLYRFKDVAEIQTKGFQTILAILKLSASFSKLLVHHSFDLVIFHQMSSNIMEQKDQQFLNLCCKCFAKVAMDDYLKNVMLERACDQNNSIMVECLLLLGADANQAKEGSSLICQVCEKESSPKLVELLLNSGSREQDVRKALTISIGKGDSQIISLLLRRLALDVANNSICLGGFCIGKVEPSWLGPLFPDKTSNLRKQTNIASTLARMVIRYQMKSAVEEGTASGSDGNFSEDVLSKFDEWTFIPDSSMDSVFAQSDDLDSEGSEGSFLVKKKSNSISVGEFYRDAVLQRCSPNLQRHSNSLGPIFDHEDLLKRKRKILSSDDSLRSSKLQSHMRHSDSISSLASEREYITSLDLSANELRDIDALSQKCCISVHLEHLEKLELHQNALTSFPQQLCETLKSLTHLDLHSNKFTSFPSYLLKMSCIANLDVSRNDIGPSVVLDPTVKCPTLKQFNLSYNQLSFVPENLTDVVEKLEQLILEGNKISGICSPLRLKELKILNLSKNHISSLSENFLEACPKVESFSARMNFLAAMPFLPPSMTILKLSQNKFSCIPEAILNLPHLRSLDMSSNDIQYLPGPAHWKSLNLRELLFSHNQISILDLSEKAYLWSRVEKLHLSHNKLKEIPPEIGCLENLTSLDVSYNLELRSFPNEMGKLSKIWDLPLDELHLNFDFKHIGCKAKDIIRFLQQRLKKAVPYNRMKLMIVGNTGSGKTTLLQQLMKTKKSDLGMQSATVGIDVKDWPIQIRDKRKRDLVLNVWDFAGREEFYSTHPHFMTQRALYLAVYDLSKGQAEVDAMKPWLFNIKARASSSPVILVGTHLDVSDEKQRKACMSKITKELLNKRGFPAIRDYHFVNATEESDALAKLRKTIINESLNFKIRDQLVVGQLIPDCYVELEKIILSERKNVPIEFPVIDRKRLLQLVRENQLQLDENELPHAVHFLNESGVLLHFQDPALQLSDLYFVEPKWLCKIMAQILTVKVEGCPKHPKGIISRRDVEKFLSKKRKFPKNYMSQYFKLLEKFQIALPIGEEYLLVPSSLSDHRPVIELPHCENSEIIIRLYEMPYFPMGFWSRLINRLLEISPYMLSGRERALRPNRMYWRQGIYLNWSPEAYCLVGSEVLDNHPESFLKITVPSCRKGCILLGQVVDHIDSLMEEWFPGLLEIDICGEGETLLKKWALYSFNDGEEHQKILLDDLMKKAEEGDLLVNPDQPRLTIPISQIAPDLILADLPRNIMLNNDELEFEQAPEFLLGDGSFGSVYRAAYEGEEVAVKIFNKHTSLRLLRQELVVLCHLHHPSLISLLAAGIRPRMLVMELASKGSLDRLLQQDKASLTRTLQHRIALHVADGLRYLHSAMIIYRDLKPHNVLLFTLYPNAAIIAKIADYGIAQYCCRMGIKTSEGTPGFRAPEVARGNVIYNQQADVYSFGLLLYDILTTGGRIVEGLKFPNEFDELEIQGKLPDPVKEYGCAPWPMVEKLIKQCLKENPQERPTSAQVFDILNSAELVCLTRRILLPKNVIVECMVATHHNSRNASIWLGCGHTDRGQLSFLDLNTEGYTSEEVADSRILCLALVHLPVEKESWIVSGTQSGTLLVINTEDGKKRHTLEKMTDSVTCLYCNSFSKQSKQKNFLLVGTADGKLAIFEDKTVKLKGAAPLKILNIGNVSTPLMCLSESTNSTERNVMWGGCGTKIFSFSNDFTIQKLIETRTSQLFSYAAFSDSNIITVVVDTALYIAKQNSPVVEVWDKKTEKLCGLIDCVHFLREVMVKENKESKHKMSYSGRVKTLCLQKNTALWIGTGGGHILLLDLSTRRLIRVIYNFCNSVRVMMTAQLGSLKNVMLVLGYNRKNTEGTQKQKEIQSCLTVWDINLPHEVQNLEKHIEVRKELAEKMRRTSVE
# [5] = target: Leucine-rich repeat serine/threonine-protein kinase 2 (Homo sapiens) (UniProt Q5S007); settings: at 1 µM
# [6] = test system: Leucine-rich repeat serine/threonine-protein kinase 2 (Homo sapiens), Q5S007 [G2019S]; settings: at 0.1 µM
# Chain of Leucine-rich repeat serine/threonine-protein kinase 2 (Homo sapiens), Q5S007 [G2019S] (Q5S007 whole entry G2019S): as the sequence (Q5S007 whole entry) above, with G2019S counted along it
# [7] = test system: Leucine-rich repeat serine/threonine-protein kinase 2 (Homo sapiens), Q5S007 [G2019S]; settings: at 1 µM
# Chain of RAF proto-oncogene serine/threonine-protein kinase (Homo sapiens) (P04049 whole entry): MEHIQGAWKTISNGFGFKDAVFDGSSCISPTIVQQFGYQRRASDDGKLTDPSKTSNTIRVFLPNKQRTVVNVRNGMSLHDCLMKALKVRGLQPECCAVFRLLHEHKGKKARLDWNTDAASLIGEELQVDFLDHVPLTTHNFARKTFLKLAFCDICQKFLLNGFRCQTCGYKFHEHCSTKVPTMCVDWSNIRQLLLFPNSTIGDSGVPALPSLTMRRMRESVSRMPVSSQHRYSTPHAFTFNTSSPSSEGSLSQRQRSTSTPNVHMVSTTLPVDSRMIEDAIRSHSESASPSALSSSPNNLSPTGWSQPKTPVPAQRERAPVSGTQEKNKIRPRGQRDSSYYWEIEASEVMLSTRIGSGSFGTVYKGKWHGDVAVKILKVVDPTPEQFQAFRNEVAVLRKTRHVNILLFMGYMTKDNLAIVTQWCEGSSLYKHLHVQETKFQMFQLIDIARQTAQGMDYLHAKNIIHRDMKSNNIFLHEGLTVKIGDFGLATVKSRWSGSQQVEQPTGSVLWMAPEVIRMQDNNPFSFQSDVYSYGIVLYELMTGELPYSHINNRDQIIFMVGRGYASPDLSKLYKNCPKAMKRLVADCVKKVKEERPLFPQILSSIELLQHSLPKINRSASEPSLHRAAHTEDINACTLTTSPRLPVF
SMILES,inhibition [1],inhibition [2],inhibition [3],inhibition [4],inhibition [5],inhibition [6],inhibition [7]
Cc1c2ccc(N(C)c3ccnc(Nc4cccc(S(N)(=O)=O)c4)n3)cc2nn1C,41%,4.14%,3.25%,0.45%,9.99%,1.58%,12.6%
Cc1cc(O)cc(C)c1/C=C/c1cncc(C(=O)OC(C)(C)C)c1,-0.4%,3.06%,1.36%,6.27%,9.43%,6.75%,10.9%
CS(=O)(=O)Nc1ccc(-c2ccc3c(NC(=O)C4CC4)n[nH]c3c2)cc1,5.45%,-4.64%,1.75%,9.03%,5.46%,9.88%,15.1%
O=C(O[C@H]1CN[C@H](C#Cc2cc3ncnc(Nc4ccc5c(ccn5Cc5cc(F)ccc5F)c4)c3s2)C1)N1CCOCC1,-3.01%,3.45%,2.43%,3.48%,6.3%,3.23%,5.91%
CCOc1ccc2c(-c3ccnc(Nc4cc(OC)cc(C(F)(F)F)c4)n3)cnn2n1,-1.65%,-3.8%,0.63%,1.55%,5.25%,3.62%,12.8%
Cc1ccc(-c2cc3c(NC(=O)C4CC4)ncnc3o2)cc1,-2.51%,-1.3%,2.26%,9.7%,12.2%,9.7%,16.6%
COc1cccc(Nc2nccc(-c3cnn4ncccc34)n2)c1,-1.47%,0.48%,11.1%,9.98%,21.1%,13.3%,54.8%
CC1=C(C(=O)Nc2ccc3[nH]nc(C)c3c2)C(c2ccc(C(F)(F)F)cc2)CC(=O)N1 (centres undefined),-1.39%,-3.01%,1.5%,5.54%,21.3%,9.85%,49.5%
Fc1ccc(Nc2nccc(-c3c(-c4ccc(C(F)(F)F)cc4)nn4ncccc34)n2)cc1F,1.86%,-4.78%,1.81%,5.42%,7.08%,5.93%,10.4%
CS(=O)(=O)CCNCc1ccc(-c2ccc3ncnc(Nc4ccc(OCc5ccccc5)cc4)c3c2)o1,2.22%,1.54%,1.78%,3.3%,6.64%,2.93%,7.35%
COc1cc2c(cc1Nc1nc(Nc3cccc(F)c3C(N)=O)c3cc[nH]c3n1)N(C(=O)CN1CCN(C(C)C)CC1)CC2,-4.19%,-0.19%,-0.43%,25.8%,76.8%,41.5%,59.8%
CCCNc1cccc(-n2ncc3c(N/N=C/c4ccncc4)ncnc32)c1,-3.81%,2.03%,0.71%,3.27%,12.2%,5.55%,37.8%
Cn1c(-c2nonc2N)nc2cnccc21,8.87%,3.47%,1.21%,2.89%,10.6%,4.16%,20.5%
O=C(Nc1n[nH]c2nnc(-c3cccnc3)cc12)C1CC1,-3.13%,-0.42%,-0.13%,0.99%,4.69%,2.42%,5.79%
CCS(=O)(=O)c1ccc(OC)c(Nc2ncc(-c3cccc(C(C)=O)c3)o2)c1,8.87%,-3.46%,1.19%,0.47%,4.65%,2.77%,11.8%
CCS(=O)(=O)c1ccc(OC)c(Nc2ncc(-c3cccc(F)c3)o2)c1,-3.37%,2.36%,5.42%,2.2%,14.5%,6.1%,27.9%
CCN1CCC(C(=O)Nc2n[nH]c3nnc(-c4cccc(F)c4F)cc23)CC1,-2.59%,0.27%,0.13%,1.99%,3.27%,2.15%,1.7%
COc1ccc(Nc2ncc(-c3ccccc3)o2)cc1OC,3.96%,2.27%,2.28%,1.05%,13.2%,3.5%,22.9%
CS(=O)(=O)CCNCc1ccc(-c2ccc3ncnc(Nc4ccc(OCc5cccc(C(F)(F)F)c5)cc4)c3c2)o1,-2.29%,2.1%,3.11%,1.61%,5.55%,4.24%,7.8%
c1ccc(-c2n[nH]cc2-c2ccnc(-c3ccc(OCCn4ccnc4)cc3)c2)nc1,-2.1%,4.92%,0.82%,0.79%,7.44%,3.12%,14.5%
COc1c(C(N)=O)cc(-c2ccc(Cl)cc2)cc1-c1ccc(S(N)(=O)=O)cc1,1.44%,1.96%,1.85%,-0.34%,6.11%,3.53%,9.4%

SMILES,inhibition [1],inhibition [2],inhibition [3],inhibition [4],inhibition [5],inhibition [6],inhibition [7]
CCn1c(-c2nonc2N)nc2cncc(C(=O)NCCNC)c21,0.85%,2.49%,3.05%,6.11%,28.8%,13%,51.8%
COc1cc(N2CCN(C(C)C)CC2)ccc1Nc1nc(Nc2cccc3ncccc23)c2cc[nH]c2n1,10.1%,5.39%,-0.29%,13%,23.2%,24.5%,63%
FC(F)(F)CNc1nccc(-c2cnn3ncccc23)n1,-1%,0.77%,1.21%,3.07%,8.2%,5.03%,9.11%
Fc1cccc(COc2ccc(Nc3ncncc3C#Cc3ccccc3)cc2Cl)c1,5.17%,0.71%,2.43%,3.65%,7.01%,4.05%,6.17%
CN1CCN(Cc2ccc(-c3cc4ncnc(Nc5ccc(OCc6cccc(F)c6)c(Cl)c5)c4s3)o2)CC1,-2.88% and 11.7%,0.28% and 1.52%,0.56% and 2.95%,2.03% and 2.75%,6.29% and 5.13%,4.59% and 4.9%,7.45% and 5.92%
c1cnn2ncc(-c3ccnc(NCCCN4CCOCC4)n3)c2c1,-5.16%,2.04%,1.39%,1.69%,1.57%,2.1%,5.03%
COc1cccc(-n2ncc3c(N/N=C/c4ccc(C(=O)NCCN(C)C)cc4)ncnc32)c1,1.13%,-3.06%,1.87%,8.48%,17.2%,12.5%,49.6%
CC1(C)CC(n2cnc(-c3ccc(F)cc3)c2-c2ccnc(N)n2)CC(C)(C)N1,2.12%,4.73%,0.49%,0.31%,5.05%,2.37%,6.19%
COc1cc(N2CCN(C(C)C)CC2)ccc1Nc1nc(Nc2cccc(F)c2C(=O)O)c2cc[nH]c2n1,0.19%,2.04%,2.25%,6.61%,16.3%,19%,59.3%
COc1ccc2ncn(-c3cc(O[C@H](C)c4ccccc4C(F)(F)F)c(C(N)=O)s3)c2c1,0.1%,1.48%,0.87%,4.72%,15.9%,5.16%,31%
Nc1ncnc2occ(-c3ccc(NC(=O)Nc4cc(C(F)(F)F)ccc4F)cc3)c12,-6.08% and -5.86%,-1.81% and -1.2%,1.77% and -0.37%,13.6% and 6.55%,18.1% and 19.4%,8.38% and 6.37%,35.4% and 28.6%
CS(=O)(=O)Nc1ccc(-c2cc(-c3ccccc3)cc(C(N)=O)c2N)cc1,-4.37%,0.55%,1.37%,1.64%,4.15%,3.87%,5.66%
Cc1cc(O)cc(C)c1/C=C/c1cncc(C(N)=O)c1,5.31%,-1.86%,0.71%,1.8%,6.26%,3.18%,13.3%
COc1ccccc1-c1cc(/C=C2\C(=O)Nc3ncc(Br)cc32)cc(Br)c1O,-9.49%,2.4%,1.85%,7.41%,17.6%,13.5%,55.3%
CNC(=O)c1ncccc1Nc1nc(Nc2cc3c(cc2OC)CCCN3C(=O)CN(C)C)nc2[nH]ccc12,-9.95%,-0.32%,2.65%,29.7%,26.6%,65.3%,64.5%
NC(=O)c1ccc2c(-c3ccnc(NCCCO)n3)c(-c3ccc(F)cc3)nn2c1,-4.3%,1.46%,2.22%,5.47%,7.44%,6.54%,9.18%
CC1=C(C(=O)Nc2ccc3[nH]ncc3c2)C(c2ccc(F)cc2)N=C(c2ccc(C(F)(F)F)nc2)N1 (centres undefined),-4.26%,-2.11%,0.95%,2.81%,7.24%,5.04%,26%
CNC(=O)c1sc(-n2cnc3cc(OC)c(OC)cc32)cc1OCc1ccccc1C(F)(F)F,0.72%,2.12%,1.97%,2.86%,9.7%,3.5%,7.21%
CN(c1ccc(NC(=O)NCCN2CCOCC2)cc1)c1ccnc(Nc2ccc(CS(C)(=O)=O)cc2)n1,7.58%,-5.94%,1.07%,2.79%,9.85%,2.66%,14.7%
CN(C)CCNC(=O)Nc1ccc(N(C)c2ccnc(Nc3ccc(CS(C)(=O)=O)cc3)n2)cc1,-0.82%,-4.3%,2.15%,4.46%,11.5%,6.1%,23%
N#Cc1ccc2c(-c3ccnc(NC4CC4)n3)c(-c3ccc(F)cc3)nn2c1,-2.54%,0.03%,-0.5%,2.1%,-2.22%,1.24%,-0.08%

SMILES,inhibition [1],inhibition [2],inhibition [3],inhibition [4],inhibition [5],inhibition [6],inhibition [7]
Nc1nccc(-c2c(-c3ccc(F)cc3)ncn2C2CCNCC2)n1,8.14% and -2.89%,3.05% and 0.88%,-1.58% and -0.23%,-1.76% and 1.62%,3.33% and 3.21%,0.34% and 3.78%,4.42% and 3.38%
COc1cc(Nc2ncc(-c3ccccc3)o2)cc(OC)c1,-1.38%,2.03%,2.83%,0.94%,6.82%,2.33%,12.5%
CC(C)c1ccc(-c2cc(-c3c[nH]nc3-c3ccccn3)ccn2)cc1,1.4%,1.27%,0.36%,2.9%,4.8%,1.2%,7.15%
NS(=O)(=O)c1cccc(N/C=C2\C(=O)Nc3ccccc32)c1,2.59%,2.9%,2.37%,3.41%,15.8%,6.57%,34%
O=C1Nc2ccccc2/C1=C1\CCc2cc(O)ccc21,-4.27%,0.67%,5.31%,17.6%,66.3%,22.1%,63.6%
NS(=O)(=O)c1ccc(N/N=C2\C(=O)Nc3cccc(CCc4ccncc4)c32)cc1,-2.61%,-0.38%,0.01%,6.21%,9.58%,8.14%,12.9%
OCCCNc1nccc(-c2c(-c3ccc(F)cc3)nn3cc(C(F)(F)F)ccc23)n1,-7.33%,-1.58%,1.48%,5.02%,7.46%,2.62%,7.85%
Nc1nonc1-c1nc2cnccc2n1C1CC1,5.43% and 2.92%,-0.18% and 2.38%,2.91% and 1.65%,8.81% and 0.08%,15.4% and 10.4%,13.3% and 5.33%,44.6% and 35%
N#Cc1cccc(Nc2ncc(-c3ccccc3)o2)c1,-0.15%,2.82%,0.78%,1.01%,2.11%,1.64%,4.25%
Cc1nnc(-c2cccc(-c3ccc(C(=O)NCC4CC4)cc3)c2)o1,1.67%,-1.48%,2.66%,3.32%,5.55%,4.33%,7.83%
O=C(O[C@H]1CN[C@H](C#Cc2cc3ncnc(Nc4ccc(OCc5cccc(F)c5)c(Cl)c4)c3s2)C1)N1CCOCC1,0.51%,1.13%,2.48%,2.8%,7.32%,4.61%,8.39%
COC(=O)Nc1nc2ccc(Oc3ccc(NC(=O)Nc4cc(C(F)(F)F)ccc4F)cc3)cc2s1,60.1%,1.94%,0.25%,17.4%,48.5%,9.18%,37.8%
O=C(O[C@H]1CN[C@H](C#Cc2cc3ncnc(Nc4ccc5c(cnn5Cc5ccccc5)c4)c3s2)C1)N1CCOCC1,-1.71%,-1.41%,-0.48%,1.16%,4.4%,3.12%,4.15%
COC(=O)Nc1nc2cc(Oc3ccc(NC(=O)Nc4ccccc4)cc3)ccc2[nH]1,17.3%,2.38%,0.86%,3.5%,6.86%,3.61%,4.1%
NS(=O)(=O)c1ccc(N/N=C2\C(=O)Nc3ccc(C(=O)NCc4ccncc4)cc32)cc1,-3.37%,-2.46%,1.57%,5.05%,11.6%,6.07%,30.8%
CN1CCC(n2cnc(-c3ccc(F)cc3)c2-c2ccnc(NCCO)n2)CC1,1.26%,-1.44%,1.47%,3.06%,4.49%,4.69%,5.35%
COc1ccc(-c2nn3ncccc3c2-c2ccnc(Nc3ccc(F)c(F)c3)n2)cc1,-4.25%,-0.54%,1.76%,5.52%,9.6%,6.22%,7.92%
CNC(=O)c1cncc(/C=C/c2ccccc2C)c1,-2.68%,-0.44%,2%,3.81%,6.67%,4.65%,9.68%
CS(=O)(=O)CCNCc1ccoc1-c1ccc2ncnc(Nc3ccc(OCc4ccccc4)cc3)c2c1,-1.65%,0.62%,1.15%,1.37%,3.82%,2.44%,2.57%
CN1CCC(C(=O)Nc2n[nH]c3nc(-c4ccc(O)cc4)c(Br)cc23)CC1,2.83% and -8.49%,3.04% and 2.37%,2.24% and 1.33%,-2.84% and -1.67%,2.03% and 7.36%,-0.31% and 1.49%,4.77% and 5.48%
